Rows were chosen to be rich in hits. Some 12% of all compounds tested hit in one or more screens of this group.
Sfp PPTase inh = qHTS Assay for Inhibitors of Bacillus subtilis Sfp phosphopantetheinyl transferase (PPTase); Biochemical Sfp PPTase activity, qHTS; 310,000 compounds, 3.5% hits; 4'-phosphopantetheinyl transferase ffp (Bacillus subtilis), Q9F4F7; Potency, µM, for inactives: largest response in the series, negative = inhibition, actives largely listed as inhibitors;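 note: the enzyme is Sfp with the accession as filed and its product quenches rhodamine fluorescence; 0% = enzyme reaction without inhibitor and -100% = no enzyme wells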
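Step 1, compound plus 15 nM Sfp-PPTase, 15 min, room temperature. Step 2, add rhodamine-CoA (5 uM) and BHQ-2-YbbR (12.5 uM). Step 3, read 525/598 nm fluorescence at 0 and 30 min.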
PLK1 PBD block = qHTS for Inhibitors of PLK1-PDB (polo-like kinase 1 - polo-box domain): Primary Screen; 360,000 compounds, 2.8% hits; Potency, µM, inactives show max response, negative = inhibition, hits mostly inhibitors; Plk1 PBD binding of FITC phosphopeptide, fluorescence polarization; note: series mostly up to about 57 µM; nearly all actives have a fitted effect of over 65% in size
RORgamma inh = qHTS for inhibitors of ROR gamma transcriptional activity; Drosophila S2 Gal4-RORgamma UAS-luciferase reporter, 20 h; Potency, µM (series often up to 53.6 µM), inactives show at the highest dose activity change, negative = inhibition, usual class: inhibitors; AID 2551, 2010; 310,000 compounds, 5.4% hits; Nuclear receptor ROR-gamma (Mus musculus), P51450; note: nearly all actives have a fitted effect of over 60% in size
Target sequence (P51450 whole entry, looked up, the tested form may be a part): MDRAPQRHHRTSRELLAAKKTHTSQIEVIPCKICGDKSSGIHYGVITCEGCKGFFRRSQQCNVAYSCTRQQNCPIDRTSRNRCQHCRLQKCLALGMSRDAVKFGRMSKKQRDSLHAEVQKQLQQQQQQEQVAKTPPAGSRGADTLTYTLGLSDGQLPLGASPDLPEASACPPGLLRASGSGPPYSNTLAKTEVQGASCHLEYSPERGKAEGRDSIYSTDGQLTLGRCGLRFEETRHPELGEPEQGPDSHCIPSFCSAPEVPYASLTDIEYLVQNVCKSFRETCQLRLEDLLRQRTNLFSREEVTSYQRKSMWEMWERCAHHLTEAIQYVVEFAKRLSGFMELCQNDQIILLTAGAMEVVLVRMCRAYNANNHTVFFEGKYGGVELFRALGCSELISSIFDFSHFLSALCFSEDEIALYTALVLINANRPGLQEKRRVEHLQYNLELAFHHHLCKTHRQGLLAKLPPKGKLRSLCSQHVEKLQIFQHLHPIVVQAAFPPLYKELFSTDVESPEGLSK
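In this cell-based reporter format, copper sulfate (700 uM final) drives Gal4–ROR gamma fusion expression from a metallothionein promoter in Drosophila Schneider cells; compounds preincubated 1 hr, reporter read after 20 hr at ambient temperature.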
VP16 counter = VP16 counterscreen qHTS for inhibitors of ROR gamma transcriptional activity. Drosophila S2 Gal4-VP16 UAS-luciferase, luminescence, 20 h. Potency, µM (titrated, usually from 53.6 µM), for inactives: at the top dose activity, negative = inhibition, actives largely listed as inhibitors. 310,000 compounds, 3.5% hits;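 note: Gal4-VP16 expression switched on by copper sulfate through the metallothionein promoter; nearly all actives have a fitted effect of over 50% in size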
ALDH1A1 inh = qHTS Assay for Inhibitors of Aldehyde Dehydrogenase 1 (ALDH1A1); Aldehyde dehydrogenase 1A1 (Homo sapiens), P00352; Purified ALDH1A1, NADH fluorescence, propionaldehyde substrate; 220,000 compounds, 7.3% hits; Potency, µM (highest dose often 75.3 µM), without a hit: top-dose activity, negative = inhibition, actives largely listed as inhibitors; active = well fitted inhibition curve with a large enough effect, not every such curve was filed as active; inconclusive = small, poorly fitted or top-dose-only effect, or another doubt; inactive = no such curve, though single readings can be large or run the other way;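 note: plate controls were no enzyme wells and a reference inhibitor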
The depositor's hits bear a star; ? = inconclusive; / = not tested or not shown; [ ] = another dose, or the depositor's remark. Unless noted, calls come from the whole dose curve; as a rule, active = well fitted curve in the direction sought with a large enough effect; inconclusive = small, poorly fitted or top-dose-only effect, or another doubt; inactive = no such curve, though single readings can be large; an effect the other way counts as inactive or inconclusive. Unless noted, % is set by controls: 0 for no effect and ±100 for the full control effect; potency is the fitted concentration of half-maximal effect.

SMILES	Sfp PPTase inh	PLK1 PBD block	RORgamma inh	VP16 counter	ALDH1A1 inh
O=C1[C@@H]2[C@H]3C(=CC[C@@H]2C(=O)N1Cc1ccccc1)C1(OCCCO1)[C@H]1O[C@@H]1[C@H]3O	-8%	/	3%[10 µM]	-9%[10 µM]	-5%[13.5 µM]
Clc1ccc(Cn2ncc3c(N4CCN(c5ccccc5)CC4)ncnc32)cc1	/	-18%	/	/	/
O=C(CCC(=O)N1CCOc2ccccc21)NC1CCN(Cc2ccccc2)CC1	9%	-6%	8%	4%	/
O=C(O)CC(Cn1[nH]nnc1=S)c1ccccc1 (stereo not drawn)	40µM*	?	-13%	8%	10µM*
O=C(CN1C(=O)NC2(CCCC2)C1=O)N1CCN(c2ccc(C(F)(F)F)cc2[N+](=O)[O-])CC1	/	-14%	/	/	/
C/C(=N\NC(=O)c1ccncc1)c1ccc2ccccc2c1O	/	/	/	/	3%[13.5 µM]
COc1ccc(C[C@@H]2CN3C(=NC[C@@H]3C)N2C[C@H](C)NC(=O)CCC2CCCCC2)cc1	50µM*	-8%	2%	-10%	7.1µM*
COc1cc(/C=N\NC(=O)c2ccc(-c3ccccc3)cc2)cc(OC)c1O	4%	-4%	?	?	/
CCCN1C(=O)/C(=C\c2nc3ccccc3c(=O)[nH]2)c2ccccc21	?	-7%	-3%	-8%	4.5µM*
CCC(C)NC(=S)Nc1ccccc1 (stereo not drawn)	15%	-2%	5.6µM*	?	/
CC(C)(C)NC(=O)CSc1nnc(-c2ccncc2)n1Cc1ccccc1	15%	-4%	-14%	7%	?
Cc1ccc(CNC(=O)[C@H]2C[C@@H]2[C@H](NP(=O)(c2ccccc2)c2ccccc2)c2ccccc2)c(F)c1F	16%	/	17%	-13%	-5%
Cn1c(CN2CCCC(C(=O)c3ccc4c(c3)OCO4)C2)nc2ccccc21 (stereo not drawn)	9%	-4%	?	-2%	28µM*
COc1cc(NC(=S)N2CCC(C(N)=O)CC2)c(OC)cc1Cl	?	?	-5%	-11%	-4%
CCc1ccc(C(=O)NC(=S)Nc2ccc(N3CCOCC3)cc2)cc1	1%	-3%	5µM*	18µM*	11µM*
C=CCN1C=CC=C/C1=C1\SC(=S)N(C)C1=O	?	-16%	-26%	6%	?
CCOC(=O)C1(Cc2ccccc2)CCN(Cc2ccon2)CC1	14%	-2%	1%	-5%	?
S=C(NCc1ccco1)Nc1cccc(Cl)c1Cl	14%	-9%	-104%	-18%	/
COc1ccc(NC(=O)O/N=C/c2c(C)nn(C(C)(C)C)c2C)cc1	10%	2%	2.5µM*	11µM*	?
COc1ccc(NC(=O)COC(=O)c2ccco2)c([N+](=O)[O-])c1	-13%	27µM*	-7%	4%	2%
CC(=O)NC(Cc1ccc(O)cc1)C(=O)NN (stereo not drawn)	20%	9%	6%	-9%	11%
CC(=O)Nc1ccc(NC(=O)CSc2nnc(NC(=O)c3cccc(F)c3)s2)cc1	23%	?	13µM*	?	/
O=C(NC1CCCCC1)C(c1ccco1)N(CCc1ccccc1)C(=O)C(F)(F)F (stereo not drawn)	21%	-7%	32%	-2%	32µM*
CC1CN(C(=O)c2ccc(COc3ccc(C(C)C)cc3)o2)CC(C)O1 (stereo not drawn)	?	-2%	?	?	28µM*
CC(C)CCn1c(SCC(=O)c2ccccc2)nc2c1c(=O)[nH]c(=O)n2C	6%	-8%	28%	12%	18µM*
SMILES	Sfp PPTase inh	PLK1 PBD block	RORgamma inh	VP16 counter	ALDH1A1 inh
CCOC(=O)N1CCN(CCC(=O)c2ccc(Cl)cc2)CC1	50µM*	12µM*	-9%	?	0.089µM*
CCCn1c(NCc2cccc(OC)c2OC)nc2ccccc21	13%	-9%	-8%	18%	14%
COc1ccc(S(=O)(=O)N(C(=O)c2ccco2)c2cc3sc(=O)oc3c3ccccc23)cc1	7.9µM*	-21%	?	?	25µM*
CC(=O)c1c(C)[nH]c(C(=O)NCCc2ccccc2)c1C	9%	-14%	-42%	1%	2%
COc1cc2c(c(Br)c1N)-c1cc(Br)c(N)cc1C2=O	/	-18%	/	/	/
CC(C)(C)c1ccc(C(=O)NNC(=S)NCC2CCCO2)cc1 (stereo not drawn)	3%	5%	4µM*	?	-11%
Cn1cnc([N+](=O)[O-])c1Nc1ccc(O)cc1	?	2%	-44%	2%	25µM*
COc1ccc(OC)c(NC(=O)CSc2nnc(CNC(=O)COc3ccc(Cl)cc3)o2)c1	-6%	-14%	?	3%	20µM*
Cc1c(C(=O)NCc2ccccc2C(F)(F)F)sc(=O)n1Cc1ccc(F)cc1	/	3%	/	/	/
O=C(Nc1ccccc1)N1CCCC2(CCN(S(=O)(=O)c3ccccc3)CC2)C1	4%	/	10%	3%	?
CCC1=C2CC[C@H]3C(=O)N(C)C(=O)[C@H]3[C@H]2[C@@]2(C)C(=NCc3ccccc3)OC(=O)N2C1=O	19%	/	15%	15%	3%
COc1ccc(N(C2=NCCCS2)S(=O)(=O)c2ccc(C(C)(C)C)cc2)cc1	7%	-6%	3%	-16%	0.79µM*
CC(=O)c1ccc(NC(=O)N2CCN(c3cccc(Cl)c3)CC2)cc1	-1%	1%	?	/	6%
Cc1cc(C)c2[nH]c(=O)c(C(c3nnnn3CC3CCCO3)N3CCC(C)CC3)cc2c1 (stereo not drawn)	-21%	-16%	-25%	-1%	?
N#Cc1c(NC(=O)COC(=O)c2ccc(S(=O)(=O)N3CCCC3)cc2)sc2c1CCCCC2	-8%	-4%	?	-9%	10µM*
CCCCCCCCC1CO1 (stereo not drawn)	/	/	-1%	-2%	-4%
CNC(=O)c1[nH]cnc1C(=O)Nc1ccccc1OC	5%	-4%	13µM*	16µM*	3%
COc1cccc(/C=N/NC(=O)C(=O)NCc2ccco2)c1OC	-2%	2%	14%	3%	-5%
Cc1ccc(C2(C(F)(F)F)NC(=O)N3CCCN=C3S2)cc1 (stereo not drawn)	-4%	-8%	21%	17%	0%
O=C(COC(=O)CC1CC2CCC1C2)NC(=O)NCc1ccco1 (stereo not drawn)	?	-2%	2%	-8%	14µM*
O=C1CC(SCc2nc3ccccc3[nH]2)C(=O)N1c1ccc(Cl)cc1 (stereo not drawn)	-8%	-16%	3.5µM*	6.3µM*	25µM*
CCOC(=O)/C(=C\C=C1/Sc2ccccc2N1CC)C(C)=O	-3%	114%	33%	3%	-3%

Bioassay records deposited in PubChem BioAssay by National Center for Advancing Translational Sciences (NCATS).
